Bioassay records (PubChem)
Pf growth 96h: inhibits malaria parasite growth, 96 h; P. falciparum luciferase reporter growth, 96 h; Potency, µM (doses to about 28.7 µM), without a hit: top-dose activity change, negative = inhibition, usual class: inhibitors; actives 6.9% (n = 320,000); AID 504834; further: on the % scale 0 is the no-effect control and ±100 the full control effect
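P. falciparum expressing integrated firefly luciferase grown in erythrocytes (2% hematocrit, 0.05% parasitemia final) with compounds for 96 hours at 37 C, 5% CO2. Growth inhibition read as loss of luminescence after adding luciferase detection reagent.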
Pf growth 48h: P. falciparum growth inhibition at 48 hours (one generation); P. falciparum luciferase growth in erythrocytes, 48 h; Potency, µM (doses to about 28.7 µM), for the others: top-dose activity change, negative = inhibition, most hits filed as inhibitors; actives 5.9% (n = 310,000); further: on the % scale 0 is the no-effect control and ±100 the full control effect
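Luciferase-expressing parasites in RBCs, 2% Hct / 0.1% parasitemia final; RPMI 1640 + 0.5% Albumax; 37 C, 5% CO2, one generation; luminescence read-out, lower signal = inhibition.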
Vaccinia Venus: vaccinia inhibition (Venus reporter); Potency, µM (series often up to 36.5 µM), without a hit: at the top dose activity change, negative = inhibition, actives largely listed as inhibitors; AID 720580; actives 0.46% (n = 330,000); Vaccinia virus Venus reporter expression, fluorescence; calls by dose curve; tested in A549 cells; further: on the % scale 0 is the no-effect control and ±100 the full control effect; nearly all actives have a fitted effect of over 30% in size
NS1 function inh: influenza NS1 inhibition | Potency, µM (series often up to 46.1 µM), for inactives: at the top dose activity, positive = more growth | actives 0.4% (n = 270,000); calls by dose curve; further: actives are rising curves; nearly all actives have a fitted effect of over 50% in size
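In this qHTS, NS1 from influenza A is expressed in budding yeast, where it slows growth. Cells are switched from glucose to 2% galactose medium (pH 6.0, -URA), treated with compound, and growth recovery is read at OD600.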
Vaccinia mCherry: inhibitors of vaccinia virus infection (mCherry reporter signal); Potency, µM (highest dose often 36.5 µM), for the others: at the highest dose activity change, negative = inhibition, most hits filed as inhibitors; Vaccinia virus mCherry reporter infection, fluorescence; AID 720579; actives 0.63% (n = 310,000); calls by dose curve; tested in A549 cells; further: on the % scale 0 is the no-effect control and ±100 the full control effect; nearly all actives have a fitted effect of over 35% in size
HCV inhibitor: HCV inhibition; Huh7.5.1 HCVcc-Cre infection, luciferase reporter, 44 h; Potency, µM (titrated, usually from 41.8 µM), for inactives: top-dose activity change, negative = inhibition, actives largely listed as inhibitors; actives 3.4% (n = 340,000); AID 651820; further: on the % scale 0 is the no-effect control and ±100 the full control effect
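Whole-lifecycle infectious HCVcc-Cre system; cells 1,000/well, compound then virus (~0.5 moi) added 4 h after plating, 44 h culture. Luciferase read 15 sec following 15 min substrate incubation, room temp.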
The depositor's hits bear a star; i = inactive; ? = inconclusive; . = not tested or not shown; [ ] = dose if it differs, or a comment. A selection: hits, their analogues and other compounds. The true share with any hit is near 11%. Unless noted, the call rests on the fitted dose curve; in most records, active means well fitted inhibition curve with a large enough effect; inconclusive means small, poorly fitted or top-dose-only effect, or another doubt; inactive means no such curve, though single readings can be large or run the other way. Potency means the concentration at half of the fitted maximal effect.

SMILES	Pf growth 96h	Pf growth 48h	Vaccinia Venus	NS1 function inh	Vaccinia mCherry	HCV inhibitor
CC1CCc2[nH]c3ccc(C(=O)N(C)CC(=O)Nc4ccc(F)cc4)cc3c2C1 (configuration not stated)	24%	1%	-19%	10%	-3%	?
CC(C)Oc1ccccc1C1CC(=O)Nc2cc3c(cc21)OCO3 (configuration not stated)	.	?	.	-33%	.	11µM*
COCOc1cccc(CN2CCC2(C)C(=O)Nc2ccc(OC)c(OC)c2)c1 (configuration not stated)	.	.	-13%	.	-10%	.
COC(=O)C1=C(c2ccc(OCc3ccccc3)cc2)C[C@@H]2CC[C@H]1N2C(=O)NCc1ccccc1OC	.	.	?	.	-25%	.
Cc1ccc(CNC(=O)CSc2nc(=O)n(Cc3ccco3)c3c2CCC3)cc1	.	.	-8%	.	i	.
COc1ccc(C(=O)Nc2cccc(C(=O)O)c2)cc1S(=O)(=O)N1CCCC1	1%	119%	2%	3%	i	14%
Cc1ccc(CN2CCN(Cc3cccn3-c3ccccn3)CC2CCO)cc1 (configuration not stated)	46%	-1%	3%	-2%	i	-19%
CCCCn1nc(NC(=O)c2cccs2)c2cc3cc(OC)ccc3nc21	.	?	-9%	-110%	.	10µM*
CN(C)CCCN(Cc1ccccc1)C(=S)Nc1cccc(C(F)(F)F)c1	?	?	-15%	-5%	-7%	11µM*
Cc1ccc(N2Cc3ccccc3C2=S)cc1	?	494%	-14%	.	-11%	-13%
O=C1/C(=C/c2cccnc2)CC/C1=C\c1cccnc1	?	?	-10%	.	-5%	2%
COc1ccc(CCNC(=O)c2ccc3ccccc3n2)cc1OC	-16%	0%	-8%	-40%	-9%	?
O=C(O)c1ccc(COc2ccccc2Cl)cc1	.	-3%	.	-204%	.	23%
COc1cc2c(cc1OC)/C(=C/C(=O)c1ccc(C)cc1)NCC2	?	?	-15%	0%	-9%	-24%
N=c1n(CCN2CCOCC2)c2ccccc2n1CC(=O)c1ccc(Cl)c(Cl)c1	0.47µM*	12µM*	.	-163%	.	?
COc1ccc(CNC(=O)Cc2csc3ccccc23)cc1OC	.	.	-15%	.	-9%	.
COCCCNC(=O)NC(CCC(C)C)c1c(-n2cccc2)sc2c1CCN(C)C2 (configuration not stated)	.	.	-11%	.	-12%	.
CCCOc1ccccc1C1CC(=O)Nc2cc3c(cc21)OCCO3 (configuration not stated)	-2%	?	?	-59%	?	2.5µM*
CC(=O)Nc1cc(NC(C)=O)cc(-c2nc3ccccc3[nH]2)c1	10µM*	-19%	-3%	4%	?	1%
c1ccc(C2[C@H]3CN(CC4CCCCC4)[C@H](c4ccccc4)C34CC2(c2cccnc2)C4)cc1 (some centres not stated)	?	4.1µM*	-17%	-2%	-15%	1%
Cc1cc(C(=O)NNC(=O)c2ccc(C)s2)c(C)o1	49%	1%	-10%	.	-10%	-22%
COc1ccc(OC[C@@H](O)CNC(=O)c2cccc3c2C(=O)c2ccc(Cl)cc2S3(=O)=O)cc1	2.1µM*	?	-17%	.	-2%	11%
CN1C(=CC=C2C=C(I)C(=O)C(I)=C2)C(C)(C)c2ccccc21	2.1µM*	3.3µM*	480%	-2%	198%	-24%
COc1ccc(CN(C)C(=O)c2cc(S(=O)(=O)N3CCOCC3)ccc2N2CCCC2)cc1	?	9.3µM*	-12%	.	-14%	3%
COc1ccc(S(=O)(=O)N2CCC(c3nc4ccccc4[nH]3)CC2)cc1	43%	0%	-9%	-3%	-12%	16%
CCc1cccc(C)c1NS(=O)(=O)c1c(C(=O)N2CCCCCC2)c(C)n(C)c1C	.	.	-17%	.	-10%	.
Cc1ccc2[nH]c(C(=O)NCCN3CCCC3)cc2c1	12µM*	?	?	?	?	-18%
Cc1ccc(C)c(OCc2nnc(NC(=O)c3ccco3)s2)c1	10µM*	8%	-4%	1%	-16%	2%
NNC(=S)NCc1ccccc1	9.3µM*	?	-6%	7%	?	9%
